Inconclusive results are not listed. Active and inactive are the calls of the source. The call rests on the fitted dose curve; in most records, active means well fitted inhibition curve with a large enough effect; inconclusive means small, poorly fitted or top-dose-only effect; inactive means no such curve, though single readings can be large or run the other way.
Assay: InCell qHTS Assay for Inhibitors of the mTORC1 Signaling Pathway in MEF (Tsc2-/-, p53-/-) Cells: Hit Validation;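 further: phospho-S6 Ser235/236 signal normalized to propidium iodide cell count per well; nearly all actives have a fitted effect of over 75% in size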
Conditions: phospho-rpS6 immunofluorescence, 24 h; activity change, negative = inhibition: at 38.3 µM (top of the series)
Potency means the concentration at half of the fitted maximal effect.

Activity change, negative = inhibition, -15.2%:
CCN(C(=O)C(NS(=O)(=O)c1ccc(Br)s1)c1ccccc1)c1ccc(C)c(C)c1 (configuration not stated)

Activity change, negative = inhibition, 1.72%:
O=C(CC1(O)C(=O)N(CCc2ccccc2)c2ccc(Br)cc21)c1ccccc1O (configuration not stated)

Activity change, negative = inhibition, -100%:
CCOc1ccccc1NC(=O)c1cn(C2CCCC2)c(=O)c2c1c1ccccc1n2C
Nc1nnc(SCC(=O)Nc2cccc(F)c2)s1
O=S(=O)(NCC(c1ccco1)N1CCN(c2ccc(F)cc2)CC1)c1ccccc1 (configuration not stated)
CCN1CCN(c2ccc(NS(=O)(=O)c3c(C)nc4sccn4c3=O)cc2Cl)CC1
COc1ccccc1NC(=O)C1=C(C)Nc2nc(SCc3ccccc3)nn2C1c1cccs1 (configuration not stated)
CC(=O)Nc1ccc2nc(-c3cc(C)ccc3C)[nH]c2c1
COc1cc(Br)ccc1C1C(C(=O)Nc2ccc(C)cc2C)=C(C)Nc2nnnn21 (configuration not stated)
CCCN1C(=O)C(Cc2nc3ccccc3c(=O)n2CC)c2ccccc21 (configuration not stated)
COc1ccc(OC)c(NC(=O)c2nnn(CC(=O)Nc3ccc(C(C)C)cc3)c2N)c1
CCOC(=O)c1ccc2ncc(C(=O)OCC)c(NCCc3ccc(OC)c(OC)c3)c2c1
O=C(COc1ccc(F)cc1)Nc1ccc(Cl)c(-c2nc3ccccc3[nH]2)c1
COc1cc(CN(C(=O)COc2ccc(C)c(C)c2)c2ccccn2)cc(OC)c1OC
COc1ccccc1CNC(=O)CCCn1c(=O)c2cccn2c2ccccc21
CCOc1ccccc1NC(=O)Cn1c(=O)n(CCC(=O)NCc2ccc3c(c2)OCO3)c(=O)c2ccccc21
COc1ccc(S(=O)(=O)N(CCc2ccccc2)CC(=O)Nc2cccc(OC)c2)cc1
O=C(c1ccco1)n1nc(-c2ccc(Cl)cc2)nc1NCc1ccccc1
COc1ccc(CCNC(=O)CCCn2nc(C)c3sc4ccccc4c3c2=O)cc1OC
CCCC1=Nc2cc(C(=O)NCc3ccccc3)ccc2Sc2ccccc21
Cc1ccc(-c2nc3sccn3c2Nc2ccc(C)c(C)c2)cc1
COc1ccc(CCNC(=O)C(C)n2nc(C)c3sc4ccccc4c3c2=O)c(OC)c1 (configuration not stated)
COc1cc(C(=O)Nc2ccc(NC(=O)c3ccc(C(C)(C)C)cc3)cc2)cc(OC)c1OC
COc1cccc(C2CC(=O)Nc3cc4c(cc32)OCCO4)c1OC (configuration not stated)
Cc1ccc(C(=O)c2cn(CC(=O)NCc3ccccc3Cl)c3nc(C)ccc3c2=O)cc1
CCOc1ccc(C(=O)NCCc2sc(-c3ccc(C)cc3)nc2C)cc1
CCS(=O)(=O)c1ccccc1C(=O)N(Cc1cccnc1)c1nc2cc(C)c(C)cc2s1

Activity change, negative = inhibition, -12.8%:
CCOC(=O)C1CCN(c2cc3c(cc2NC(=O)c2ccccc2Cl)n(C)c(=O)n3C)CC1

Activity change, negative = inhibition, -1.72%:
Cc1oc2c(cc(NS(=O)(=O)c3ccc(C(C)C)cc3)c3ccccc32)c1C(=O)OCc1ccccc1

Activity change, negative = inhibition, -1.27%:
Cc1c(C(=O)OC2CCC(C)CC2)[nH]c2c1C(=O)CC(c1ccc(F)cc1)C2 (configuration not stated)

Activity change, negative = inhibition, -26.7%:
CCOC(=O)c1c(NC(=O)c2ccc(S(=O)(=O)N(C)C)cc2)sc2c1CCN(C)C2

Potency, active:
CCn1c(=N)n(CCOc2ccc(Br)cc2)c2ccccc21 14.7 µM
CCCCS(=O)(=O)c1oc(-c2cccs2)nc1S(=O)(=O)c1ccccc1 1.47 µM
CCC(C)S(=O)(=O)c1oc(-c2ccc(F)cc2)nc1S(=O)(=O)c1ccc(F)cc1 (configuration not stated) 1.47 µM
CCS(=O)(=O)c1oc(-c2ccc(F)cc2)nc1S(=O)(=O)c1ccc(Br)cc1 3.69 µM
CCCOCc1cc(CN2CCN(c3ccccc3OC)CC2)c(O)c2ncccc12 11.7 µM
CCc1ccc(NC(=O)Cn2c(=O)n(-c3ccc(OC)cc3)c(=O)c3ccc(C(=O)NCc4ccc(C)cc4)cc32)cc1 13.1 µM

Reference: PubChem BioAssay AID651791 (National Center for Advancing Translational Sciences (NCATS), 2012)
